# Results published in PubChem BioAssay AID1159580 (chemical genetic matrix, 2015).
# Screen size: about 5,500 compounds; about 2,000 (36%) were called active. Not shown: some 18% with an inconclusive outcome. Some of the results follow. Values without a mark were called inactive. Rule as the data show it: active = normalized growth mostly below about 0.91 (no sharp cut-off); inconclusive = no clear call, values can overlap the other calls; inactive = mostly above about 0.92.
# Test: chemical genetic growth profiling, strain panel (AID 1159580);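 also: tested at 20 µM; growth read once vehicle control cultures reached saturation at 30 °C; 1 = growth at the plate median or of vehicle wells; lower values mean less growth of the strain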
# Details: growth OD
smiles,measurement,setting,value
O=C(O[C@@H]1Cc2c(O)cc(O)cc2O[C@@H]1c1cc(O)c(=O)c2c(O)c(O)cc([C@H]3Oc4cc(O)cc(O)c4C[C@H]3OC(=O)c3cc(O)c(O)c(O)c3)c2c1)c1cc(O)c(O)c(O)c1,normalized growth,"S. cerevisiae deletion strains, locus YJR075W, strain HOC1, stronger effect = lower value",0.753 (active)
same,normalized growth,"S. cerevisiae deletion strains, locus YKL009W, strain mrt4, stronger effect = lower value",1.06
same,normalized growth,"S. cerevisiae deletion strains, locus YKL068W, stronger effect = lower value",1.04
same,normalized growth,"S. cerevisiae deletion strains, locus YKL085W, strain MDH1 (second series), stronger effect = lower value",1.05
same,normalized growth,"S. cerevisiae deletion strains, locus YKL085W, strain MDH1, stronger effect = lower value",1.05
same,normalized growth,"S. cerevisiae deletion strains, locus YKL160W, strain elf1, stronger effect = lower value",0.71 (active)
same,normalized growth,"S. cerevisiae deletion strains, locus YKL190W, strain CNB1, stronger effect = lower value",0.637 (active)
same,normalized growth,"S. cerevisiae deletion strains, locus YKR001C, strain vps1, stronger effect = lower value",0.979
same,normalized growth,"S. cerevisiae deletion strains, locus YKR026C, strain gcn3, stronger effect = lower value",0.971
same,normalized growth,"S. cerevisiae deletion strains, locus YKR091W, strain srl3, stronger effect = lower value",0.927 (active)
same,normalized growth,"S. cerevisiae deletion strains, locus YLL001W, strain dnm1, stronger effect = lower value",0.614 (active)
same,normalized growth,"S. cerevisiae deletion strains, locus YLL026W, stronger effect = lower value",0.553 (active)
same,normalized growth,"S. cerevisiae deletion strains, locus YLL041C, strain sdh2, stronger effect = lower value",0.661 (active)
same,normalized growth,"S. cerevisiae deletion strains, locus YLR027C, strain aat2, stronger effect = lower value",0.407 (active)
same,normalized growth,"S. cerevisiae deletion strains, locus YLR039C, strain RIC1, stronger effect = lower value",0.598 (active)
same,normalized growth,"S. cerevisiae deletion strains, locus YLR058C, strain SHM2, stronger effect = lower value",0.525 (active)
same,normalized growth,"S. cerevisiae deletion strains, locus YLR102C, strain apc9, stronger effect = lower value",1.04
same,normalized growth,"S. cerevisiae deletion strains, locus YLR113W, strain HOG1, stronger effect = lower value",1.12
same,normalized growth,"S. cerevisiae deletion strains, locus YLR221C, strain rsa3, stronger effect = lower value",0.573 (active)
same,normalized growth,"S. cerevisiae deletion strains, locus YLR258W, strain gsy2, stronger effect = lower value",0.523 (active)
same,normalized growth,"S. cerevisiae deletion strains, locus YLR262C, strain YPT6 (second series), stronger effect = lower value",0.539 (active)
same,normalized growth,"S. cerevisiae deletion strains, locus YLR262C, strain YPT6, stronger effect = lower value",0.69
same,normalized growth,"S. cerevisiae deletion strains, locus YLR268W, strain sec22, stronger effect = lower value",0.81 (active)
same,normalized growth,"S. cerevisiae deletion strains, locus YLR320W, strain mms22, stronger effect = lower value",0.619 (active)
same,normalized growth,"S. cerevisiae deletion strains, locus YLR330W, strain CHS5, stronger effect = lower value",0.898 (active)
same,normalized growth,"S. cerevisiae deletion strains, locus YLR342W, strain FKS1 (second series), stronger effect = lower value",0.449 (active)
same,normalized growth,"S. cerevisiae deletion strains, locus YLR342W, strain FKS1, stronger effect = lower value",0.447 (active)
same,normalized growth,"S. cerevisiae deletion strains, locus YLR357W, strain rsc2, stronger effect = lower value",0.602 (active)
same,normalized growth,"S. cerevisiae deletion strains, locus YLR370C, strain arc18, stronger effect = lower value",0.499 (active)
same,normalized growth,"S. cerevisiae deletion strains, locus YLR371W, strain rom2, stronger effect = lower value",0.849 (active)
same,normalized growth,"S. cerevisiae deletion strains, locus YLR384C, strain iki3, stronger effect = lower value",0.713 (active)
same,normalized growth,"S. cerevisiae deletion strains, locus YLR418C, strain cdc73, stronger effect = lower value",0.583 (active)
same,normalized growth,"S. cerevisiae deletion strains, locus YML016C, strain PPZ1, stronger effect = lower value",0.482 (active)
same,normalized growth,"S. cerevisiae deletion strains, locus YML032C, strain rad52, stronger effect = lower value",1.05
same,normalized growth,"S. cerevisiae deletion strains, locus YML120C, strain ndi1, stronger effect = lower value",0.634 (active)
same,normalized growth,"S. cerevisiae deletion strains, locus YML124C, strain tub3, stronger effect = lower value",1.02
same,normalized growth,"S. cerevisiae deletion strains, locus YMR058W, strain fet3, stronger effect = lower value",0.101 (active)
same,normalized growth,"S. cerevisiae deletion strains, locus YMR078C, strain ctf18, stronger effect = lower value",1.02
same,normalized growth,"S. cerevisiae deletion strains, locus YMR125W, strain sto1, stronger effect = lower value",1.04
same,normalized growth,"S. cerevisiae deletion strains, locus YMR129W, stronger effect = lower value",0.604 (active)
same,normalized growth,"S. cerevisiae deletion strains, locus YMR205C, strain PFK2, stronger effect = lower value",0.353 (active)
same,normalized growth,"S. cerevisiae deletion strains, locus YMR223W, strain ubp8, stronger effect = lower value",0.979
same,normalized growth,"S. cerevisiae deletion strains, locus YMR231W, strain pep5, stronger effect = lower value",0.158 (active)
same,normalized growth,"S. cerevisiae deletion strains, locus YMR263W, strain SAP30, stronger effect = lower value",0.723 (active)
same,normalized growth,"S. cerevisiae deletion strains, locus YMR307W, strain GAS1, stronger effect = lower value",0.481 (active)
same,normalized growth,"S. cerevisiae deletion strains, locus YNL067W, strain RPL9B, stronger effect = lower value",0.699 (active)
same,normalized growth,"S. cerevisiae deletion strains, locus YNL071W, strain lat1, stronger effect = lower value",0.607 (active)
same,normalized growth,"S. cerevisiae deletion strains, locus YNL128W, strain TEP1, stronger effect = lower value",0.351 (active)
same,normalized growth,"S. cerevisiae deletion strains, locus YNL153C, strain GIM3, stronger effect = lower value",0.741 (active)
same,normalized growth,"S. cerevisiae deletion strains, locus YNL183C, strain NPR1, stronger effect = lower value",0.983
same,normalized growth,"S. cerevisiae deletion strains, locus YNL209W, strain ssb2, stronger effect = lower value",0.149 (active)
same,normalized growth,"S. cerevisiae deletion strains, locus YNL233W, strain BNI4, stronger effect = lower value",0.768 (active)
same,normalized growth,"S. cerevisiae deletion strains, locus YNL248C, strain rpa49, stronger effect = lower value",0.863 (active)
same,normalized growth,"S. cerevisiae deletion strains, locus YNL250W, strain rad50, stronger effect = lower value",1.02
same,normalized growth,"S. cerevisiae deletion strains, locus YNL271C, strain bni1, stronger effect = lower value",1.03
same,normalized growth,"S. cerevisiae deletion strains, locus YNL298W, strain CLA4, stronger effect = lower value",1.03
same,normalized growth,"S. cerevisiae deletion strains, locus YNL307C, strain MCK1, stronger effect = lower value",1.04
same,normalized growth,"S. cerevisiae deletion strains, locus YNL322C, strain KRE1 (second series), stronger effect = lower value",0.857 (active)
same,normalized growth,"S. cerevisiae deletion strains, locus YNL322C, strain KRE1, stronger effect = lower value",0.569 (active)
same,normalized growth,"S. cerevisiae deletion strains, locus YNR049C, strain mso1, stronger effect = lower value",0.913 (active)
same,normalized growth,"S. cerevisiae deletion strains, locus YNR052C, strain pop2, stronger effect = lower value",0.975
same,normalized growth,"S. cerevisiae deletion strains, locus YOL006C, strain TOP1, stronger effect = lower value",0.216 (active)
same,normalized growth,"S. cerevisiae deletion strains, locus YOL012C, strain htz1",0.378
same,normalized growth,"S. cerevisiae deletion strains, locus YOL147C, strain pex11, stronger effect = lower value",1.01
same,normalized growth,"S. cerevisiae deletion strains, locus YOR001W, strain rrp6, stronger effect = lower value",0.57 (active)
same,normalized growth,"S. cerevisiae deletion strains, locus YOR061W, strain CKA2, stronger effect = lower value",0.848 (active)
same,normalized growth,"S. cerevisiae deletion strains, locus YOR069W, strain VPS5, stronger effect = lower value",0.891 (active)
same,normalized growth,"S. cerevisiae deletion strains, locus YOR070C, strain gyp1, stronger effect = lower value",0.495 (active)
same,normalized growth,"S. cerevisiae deletion strains, locus YOR080W, strain dia2, stronger effect = lower value",0.286 (active)
same,normalized growth,"S. cerevisiae deletion strains, locus YOR083W, strain WHI5, stronger effect = lower value",0.543 (active)
same,normalized growth,"S. cerevisiae deletion strains, locus YOR106W, strain vam3, stronger effect = lower value",0.119 (active)
same,normalized growth,"S. cerevisiae deletion strains, locus YOR136W, strain idh2, stronger effect = lower value",0.99
same,normalized growth,"S. cerevisiae deletion strains, locus YOR144C, strain elg1, stronger effect = lower value",1.01
same,normalized growth,"S. cerevisiae deletion strains, locus YOR184W, strain ser1, stronger effect = lower value",0.857 (active)
same,normalized growth,"S. cerevisiae deletion strains, locus YOR231W, strain MKK1, stronger effect = lower value",1.04
same,normalized growth,"S. cerevisiae deletion strains, locus YOR265W, strain rbl2, stronger effect = lower value",0.658 (active)
same,normalized growth,"S. cerevisiae deletion strains, locus YOR270C, strain vph1, stronger effect = lower value",0.223 (active)
same,normalized growth,"S. cerevisiae deletion strains, locus YOR290C, strain snf2, stronger effect = lower value",0.496 (active)
same,normalized growth,"S. cerevisiae deletion strains, locus YOR316C, strain cot1, stronger effect = lower value",1.04
same,normalized growth,"S. cerevisiae deletion strains, locus YPL051W, strain arl3, stronger effect = lower value",0.263 (active)
same,normalized growth,"S. cerevisiae deletion strains, locus YPL055C, strain LGE1, stronger effect = lower value",0.473 (active)
same,normalized growth,"S. cerevisiae deletion strains, locus YPL078C, strain atp4, stronger effect = lower value",0.705 (active)
same,normalized growth,"S. cerevisiae deletion strains, locus YPL106C, strain sse1, stronger effect = lower value",0.593 (active)
same,normalized growth,"S. cerevisiae deletion strains, locus YPL240C, strain hsp82, stronger effect = lower value",0.679 (active)
same,normalized growth,"S. cerevisiae deletion strains, locus YPL241C, strain CIN2, stronger effect = lower value",0.922 (active)
same,normalized growth,"S. cerevisiae deletion strains, locus YPL256C, strain CLN2, stronger effect = lower value",1.15
same,normalized growth,"S. cerevisiae deletion strains, locus YPR119W, strain clb2, stronger effect = lower value",1.03
same,normalized growth,"S. cerevisiae deletion strains, locus YPR141C, strain kar3, stronger effect = lower value",1.03
same,normalized growth,"S. cerevisiae deletion strains, locus YPR163C, strain tif3, stronger effect = lower value",1.02
same,normalized growth,"S. cerevisiae deletion strains, locus YPR167C, strain met16, stronger effect = lower value",1.02
same,normalized growth,"S. cerevisiae deletion strains, strain wtn01, stronger effect = lower value",0.808 (active)
same,normalized growth,"S. cerevisiae strains, strain wild type, stronger effect = lower value",0.491 (active)
